Measurements reported in PubChem BioAssay.
Activity calls are given as the source filed them.

Key:
[1] = optical density shifts of acrAB sulA E. coli – strain DRC41, OD650, 48 h, E. coli filamentation inducer project, primary screen (AID 1152); conditions: higher = more signal, called active from +8 up or from −8 down;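 further: E. coli MC1000 strain DRC41 lacking acrAB efflux pump and sulA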
[2] = probe aLefty1 binding on compound microarray – biochemical, small-molecule microarray, 635/667 nm fluorescence, primary screen (AID 1153); conditions: higher = more signal;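 further: score merges spot fluorescence with signal-to-noise ratio from the scanned slide images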
[3] = plasmodial surface anion channel blockers, osmotic lysis – cell-based, P. falciparum Indochina, OD700, 1 h, primary screen (AID 1154); conditions: P. falciparum Indochina infected RBC osmotic lysis, higher = more signal, called active from +8 up or from −8 down
[4] = plasmodial surface anion channel blockers, osmotic lysis – cell-based, P. falciparum Indochina, OD700, 2 h, primary screen (AID 1155);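 further: lysis reports solute entry through the parasite surface anion channel PSAC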; conditions: P. falciparum Indochina infected erythrocytes, higher = more signal, called active from +8 up or from −8 down
[5] = changes in parasitized red cell lysis, either direction – P. falciparum Indochina, OD700, 3 h, PSAC antagonist project, primary screen (AID 1156); conditions: P. falciparum-infected erythrocytes, osmotic lysis, higher = more signal, called active from +8 up or from −8 down
[6] = plasmodial surface anion channel blockers, osmotic lysis – cell-based, P. falciparum Indochina, OD700, 18 h, primary screen (AID 1157); conditions: P. falciparum Indochina infected erythrocytes, osmotic lysis OD700, 18 h; higher = more signal, called active from +8 up or from −8 down
[7] = S6 kinase pathway phospho-S6 level changes – cell-based, A549, cytoblot, luminescence, serum-stimulated, primary screen (AID 1158); conditions: 5 h, higher = more signal;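 further: serum-stimulated A549 lung adenocarcinoma cells; signal is phosphorylated S6 detected by cytoblot immunostaining with HRP secondary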
[8] = target: NADPH oxidase 2 (Homo sapiens) (UniProt P04839); experiment: compounds shifting NOX2 Amplex Red fluorescence – cell-based, HEK293-NOX2, PMA-stimulated, NOX inhibitor project, primary screen (AID 1159); conditions: 45 min, higher = more signal, called active from +8 up or from −8 down; further: test concentration not given here
NADPH oxidase 2 (Homo sapiens), sequence (P04839 whole entry, looked up): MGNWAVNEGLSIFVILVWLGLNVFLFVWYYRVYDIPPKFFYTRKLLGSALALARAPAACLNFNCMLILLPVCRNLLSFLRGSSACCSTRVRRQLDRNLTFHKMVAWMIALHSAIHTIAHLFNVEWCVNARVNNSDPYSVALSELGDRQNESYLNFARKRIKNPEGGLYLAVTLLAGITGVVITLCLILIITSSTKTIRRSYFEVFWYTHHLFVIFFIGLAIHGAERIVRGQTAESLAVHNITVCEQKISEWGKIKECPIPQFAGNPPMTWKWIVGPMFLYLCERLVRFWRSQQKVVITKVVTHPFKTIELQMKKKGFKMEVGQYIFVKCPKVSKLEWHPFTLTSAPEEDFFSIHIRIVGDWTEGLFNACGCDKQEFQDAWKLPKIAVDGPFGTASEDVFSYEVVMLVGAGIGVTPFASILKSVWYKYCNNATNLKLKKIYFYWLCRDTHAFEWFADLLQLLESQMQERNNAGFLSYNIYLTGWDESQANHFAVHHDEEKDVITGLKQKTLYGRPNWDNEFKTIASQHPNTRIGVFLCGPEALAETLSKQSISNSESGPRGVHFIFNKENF

[9] = target: NADPH oxidase 4 (Homo sapiens) (UniProt Q9NPH5); experiment: compounds shifting NOX4 Amplex Red fluorescence – cell-based, HEK293-NOX4, tetracycline-induced, NOX inhibitor project, primary screen (AID 1160); conditions: HEK293-NOX4, Amplex Red H2O2 fluorescence, 45 min; higher = more signal, called active from +8 up or from −8 down
NADPH oxidase 4 (Homo sapiens), sequence (Q9NPH5 whole entry, looked up): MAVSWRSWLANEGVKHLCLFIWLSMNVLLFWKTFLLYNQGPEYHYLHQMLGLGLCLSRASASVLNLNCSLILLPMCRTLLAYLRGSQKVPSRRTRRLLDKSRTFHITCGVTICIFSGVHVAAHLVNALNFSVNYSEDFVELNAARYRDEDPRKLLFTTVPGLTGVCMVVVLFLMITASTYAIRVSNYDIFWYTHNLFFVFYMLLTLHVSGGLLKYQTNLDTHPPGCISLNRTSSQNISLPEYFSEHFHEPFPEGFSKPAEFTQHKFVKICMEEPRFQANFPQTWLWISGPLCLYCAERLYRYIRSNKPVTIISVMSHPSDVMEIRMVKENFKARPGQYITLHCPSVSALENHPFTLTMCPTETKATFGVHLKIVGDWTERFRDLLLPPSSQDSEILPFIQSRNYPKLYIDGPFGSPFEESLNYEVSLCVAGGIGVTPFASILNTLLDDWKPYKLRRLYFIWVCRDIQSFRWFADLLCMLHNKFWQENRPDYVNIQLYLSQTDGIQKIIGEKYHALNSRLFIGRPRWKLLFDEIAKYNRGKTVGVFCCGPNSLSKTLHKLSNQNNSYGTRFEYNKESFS

[10] = target: NADPH oxidase 5 (Homo sapiens) (UniProt Q96PH1); experiment: compounds shifting NOX5 Amplex Red fluorescence – cell-based, HEK293-NOX5, NOX inhibitor project, primary screen (AID 1161); conditions: HEK293-NOX5, ionomycin, 45 min, higher = more signal
NADPH oxidase 5 (Homo sapiens), sequence (Q96PH1 whole entry, looked up): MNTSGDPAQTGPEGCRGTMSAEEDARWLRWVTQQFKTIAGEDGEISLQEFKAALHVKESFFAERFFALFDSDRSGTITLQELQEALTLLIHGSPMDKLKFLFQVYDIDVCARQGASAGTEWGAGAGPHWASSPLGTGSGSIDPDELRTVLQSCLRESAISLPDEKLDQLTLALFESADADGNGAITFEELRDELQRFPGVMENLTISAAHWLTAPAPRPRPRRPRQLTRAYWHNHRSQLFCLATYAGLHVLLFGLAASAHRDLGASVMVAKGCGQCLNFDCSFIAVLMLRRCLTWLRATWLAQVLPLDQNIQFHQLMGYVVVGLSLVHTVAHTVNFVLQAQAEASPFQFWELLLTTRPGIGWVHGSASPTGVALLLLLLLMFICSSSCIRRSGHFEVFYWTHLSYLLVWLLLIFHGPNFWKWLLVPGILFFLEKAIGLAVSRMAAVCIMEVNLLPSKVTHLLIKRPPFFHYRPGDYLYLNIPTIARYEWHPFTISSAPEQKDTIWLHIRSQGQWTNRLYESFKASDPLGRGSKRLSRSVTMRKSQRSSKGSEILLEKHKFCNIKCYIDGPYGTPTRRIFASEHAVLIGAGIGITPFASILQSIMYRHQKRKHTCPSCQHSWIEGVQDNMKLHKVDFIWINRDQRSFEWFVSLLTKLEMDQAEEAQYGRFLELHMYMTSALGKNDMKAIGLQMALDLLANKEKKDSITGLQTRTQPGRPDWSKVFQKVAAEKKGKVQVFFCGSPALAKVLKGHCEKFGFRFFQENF

[11] = compound effects on lung adenocarcinoma cell viability – A549, calcein-AM fluorescence, 48 h, basal, profiling panel (AID 1162); conditions: higher = more signal; further: test concentration not given here
[12] = compound effects on differentiated 3T3-L1 adipocyte viability – cell-based, 3T3-L1 adipocytes, calcein-AM fluorescence, 48 h, basal, profiling panel (AID 1163); conditions: 3T3-L1 adipocytes viability, higher = more signal; further: test concentration not given here
[13] = compound effects on hepatocellular carcinoma cell viability – HepG2, calcein-AM fluorescence, 48 h, basal, profiling panel (AID 1164); conditions: higher = more signal; further: test concentration not given here
[14] = compound effects on multiple myeloma cell viability – MM1S, calcein-AM fluorescence, 48 h, basal, profiling panel (AID 1165); conditions: higher = more signal; further: test concentration not given here
[15] = calcein-AM signal in unstimulated myeloma cells – cell-based, calcein-AM fluorescence, 48 h, PK04 Diversity Set, profiling panel (AID 1166); conditions: RPMI8226 myeloma viability, higher = more signal;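 further: cells grown under basal conditions without added stimulus; test concentration not given here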
[16] = JC-1 mitochondrial signal, unstimulated HepG2 cells – cell-based, JC-1 fluorescence, 24 h, 100 nL compound, profiling panel (AID 1167); conditions: HepG2 mitochondrial potential, higher = more signal; further: test concentration not given here
[17] = JC-1 mitochondrial signal, unstimulated adipocytes – cell-based, JC-1 fluorescence, 3T3-L1 adipocytes, 24 h, 100 nL compound, profiling panel (AID 1168); conditions: JC-1 mitochondrial fluorescence, higher = more signal, called active from +8 up or from −8 down; further: test concentration not given here
[18] = JC-1 mitochondrial signal, unstimulated myeloma cells – cell-based, JC-1 fluorescence, RPMI8226, 24 h, 100 nL compound, profiling panel (AID 1169); conditions: JC-1 mitochondrial potential fluorescence, higher = more signal; further: test concentration not given here
[19] = JC-1 mitochondrial signal, unstimulated MM1S myeloma – cell-based, JC-1 fluorescence, 24 h, 100 nL compound, profiling panel (AID 1170); conditions: MM1S mitochondrial potential, higher = more signal; further: test concentration not given here
[20] = resazurin metabolic signal in A549 cells – cell-based, resazurin fluorescence, 24 h, PK04 Diversity Set, profiling panel (AID 1171); conditions: A549 viability, higher = more signal, called active from +8 up or from −8 down; further: test concentration not given here

SMILES | z-score [1] | composite z-score [2] | z-score [3] | z-score [4] | z-score [5] | z-score [6] | z-score [7] | z-score [8] | z-score [9] | z-score [10] | z-score [11] | z-score [12] | z-score [13] | z-score [14] | z-score [15] | z-score [16] | z-score [17] | z-score [18] | z-score [19] | z-score [20]
COCCOC(=O)N1C(=O)[C@@]2(c3cc(C#CC4(O)CCCCCC4)ccc31)[C@H](c1ccc(OCCO)cc1)N1[C@H](c3ccccc3)[C@H](c3ccccc3)OC(=O)[C@H]1[C@@H]2C(N)=O | -0.137 (inactive) | 0.223 | 4.19 (inactive) | 1.89 (inactive) | 0.295 (inactive) | 0.999 (inactive) | -0.485 | 1.82 (inactive) | 0.847 (inactive) | -0.305 | -0.29 | 0.902 | -1.52 | -3.04 | -3.86 | -2.03 | -0.408 (inactive) | -0.814 | -1.21 | -0.933 (inactive)
CCOC(=O)C1=CCC(c2cc3ccccc3[nH]2)N(S(=O)(=O)c2ccccc2[N+](=O)[O-])C1 (stereo not given) | -0.485 (inactive) | -0.391 | 4.73 (inactive) | 0.822 (inactive) | -0.217 (inactive) | 0.631 (inactive) | -0.146 | 0.269 (inactive) | -0.546 (inactive) | 0.731 | 0.0857 | -0.913 | 0.527 | 0.277 | -0.467 | 1.17 | -0.433 (inactive) | -0.366 | -1.61 | -0.869 (inactive)
C#CCN([C@H](/C=C/C1CC1)[C@@H](O)Cc1ccccc1)[C@@H](Cc1ccccc1)C(=O)OC | 1.3 (inactive) | 0.0531 | 2.62 (inactive) | 1.78 (inactive) | -0.345 (inactive) | 1.28 (inactive) | 0.296 | -0.293 (inactive) | 0.396 (inactive) | -2.6 | -0.509 | -0.129 | -0.0708 | -1.2 | -2.55 | 3.34 | 0.292 (inactive) | -0.842 | -1.33 | 3.31 (inactive)
N[C@@H](Cc1ccccc1)Cn1cc(C2(O)CCCCC2)nn1 | -1.05 (inactive) | 0.099 | 0.225 (inactive) | -0.304 (inactive) | 0.005 (inactive) | 0.137 (inactive) | -0.225 | 0.0811 (inactive) | 1.51 (inactive) | 1.19 | -0.359 | -0.169 | 0.0224 | -0.991 | -0.775 | -0.739 | -0.375 (inactive) | -0.622 | -0.313 | -0.279 (inactive)
C[C@H]1C2[C@H](Cc3ccccc3)NC(=O)[C@]23C(=O)NCC(=O)N2CCC[C@H]2C(=O)NC/C=C\C/C=C/C3[C@@H]2O[C@]12C (stereo not given in full) | 0.822 (inactive) | -0.193 | -0.0865 (inactive) | -0.387 (inactive) | -0.62 (inactive) | -0.113 (inactive) | 0.255 | 0.212 (inactive) | 1.07 (inactive) | 0.649 | 0.379 | 0.491 | 0.409 | 0.163 | -0.547 | -0.324 | 0.0628 (inactive) | -1.03 | 0.227 | 0.87 (inactive)
NC(=O)[C@@]1(CCS(=O)(=O)c2ccccc2)COC(c2ccc(OCCCO)cc2)=N1 | 1.05 (inactive) | 0.281 | 22.1 (active) | 4.56 (inactive) | 0.815 (inactive) | 0.939 (inactive) | -0.192 | -2.33 (inactive) | -0.383 (inactive) | -0.124 | -0.339 | -0.519 | 0.344 | -0.0256 | 0.458 | -0.522 | -0.762 (inactive) | -0.436 | -0.942 | -0.721 (inactive)
